Laboratory results taken from PubChem BioAssay (NCATS).
Inconclusive results are not listed. The source made the active and inactive calls. Calls come from the whole dose curve; as a rule, active = well fitted cell-killing curve with a large enough effect; inconclusive = small, poorly fitted or top-dose-only effect; inactive = flat fitted curve, though single readings scatter.

experiment: Cell Viability - LYMP1-003 - Assay at 24 hr (AID 963); settings: LYMP1-003 lymphoblastoid cell viability; series mostly up to 92.2 µM; viability change, negative = cytotoxic: at the top concentration;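 note: plate controls were DMSO only for no effect and tetraoctylammonium bromide positive control for full effect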
Procedure, shortened: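 Human lymphoblastoid LYMP1-003 cells (2500/well) were rested 5 hr at 37 C, then exposed to compounds in complete medium for 24 hr at 37 C. Cellular ATP was quantified by CellTiter-Glo luminescence, and AC50 values came from Hill fits of concentration-response data.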

Row | SMILES | viability change, negative = cytotoxic
1 | CC(C#N)CCC#N (stereo not drawn) | -1.04% (inactive)
2 | Nc1cc(Cl)ccc1Cl | -1.92% (inactive)
3 | Nc1cccc(Cl)c1 | -8.09% (inactive)
4 | ClCc1ccccc1 | -1.8% (inactive)
5 | CCC/C=N/O | 0.992% (inactive)
6 | COc1c(C(C)(C)C)cc([N+](=O)[O-])c(C)c1[N+](=O)[O-] | -0.323% (inactive)
7 | O=S(=O)(Cl)c1ccccc1 | -0.959% (inactive)
8 | C=CCOCC1CO1 (stereo not drawn) | -0.607% (inactive)
9 | c1ccoc1 | 0.912% (inactive)
10 | Clc1ccccc1 | 1.32% (inactive)
11 | ClC(Cl)(Cl)C(Cl)(Cl)Cl | 1.95% (inactive)
12 | CCOC(=O)C1OC1(C)c1ccccc1 (stereo not drawn) | 1.11% (inactive)
13 | C/C=C/CC#N | -0.245% (inactive)
14 | ClC(Cl)C(Cl)Cl | -0.0657% (inactive)
15 | C=CCCl | -4.72% (inactive)
16 | Oc1c(Cl)cccc1Cl | 3.53% (inactive)
17 | Brc1cccc(-c2ccccc2)c1 | -2.38% (inactive)
18 | C=CCO | 3.38% (inactive)
19 | OCCCCO | -0.979% (inactive)
20 | Nn1cnnc1 | -1.75% (inactive)

Row | SMILES | viability change, negative = cytotoxic
21 | BrCCc1ccccc1 | -1.2% (inactive)
22 | Cc1ccccc1[N+](=O)[O-] | -0.915% (inactive)
23 | CCCCOC(=O)c1ccccc1N | 1.72% (inactive)
24 | Clc1cc(Cl)c(Cl)c(Cl)c1 | 6.28% (inactive)
25 | Cc1ccc(N)c(C)c1 | 0.907% (inactive)
26 | C1CC2OC2CC1C1CO1 (stereo not drawn) | -2.51% (inactive)
27 | CN(C)C(=O)Cl | 2.55% (inactive)
28 | CC(=O)NNc1ccccc1 | -4.42% (inactive)
29 | Cc1ccc(N=C=O)cc1N=C=O | -5.03% (inactive)
30 | O=C(Cl)OCc1ccccc1 | -1.65% (inactive)
31 | C=CC(=O)OC | 2.02% (inactive)
32 | CCN(CC)N=O | 0.951% (inactive)
33 | OCC(Cl)CCl (stereo not drawn) | 2.22% (inactive)
34 | CC(C)CON=O | -0.456% (inactive)
35 | CC[N+](=O)[O-] | 5.56% (inactive)
36 | CC(C)(Cl)[N+](=O)[O-] | -1.68% (inactive)
37 | C[N+](=O)[O-] | -6.66% (inactive)
38 | CC(C)OC(=O)Cc1ccccc1 | 0.727% (inactive)
39 | ClCC(Br)CBr (stereo not drawn) | -1.08% (inactive)

experiment: Cell Viability - LYMP1-003 - Assay at 40 hr (AID 964); settings: LYMP1-003 lymphoblastoid viability; series mostly up to 92.2 µM; activity change, negative = cytotoxic: at the top concentration; note: % is set by controls: 0 for no effect and ±100 for the full control effect; nearly all actives have a fitted effect of over 60% in size
Procedure, shortened: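 Human lymphoblastoid LYMP1-003 cells, 2500/well in complete medium, rested 5 hr at 37 C, then exposed to compounds for 40 hr at 37 C. Viability read as intracellular ATP by CellTiter-Glo luminescence; AC50 from Hill fits of concentration-response data.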

Row | SMILES | activity change, negative = cytotoxic
40 | CC(C#N)CCC#N (stereo not drawn) | 1.35% (inactive)
41 | Nc1cc(Cl)ccc1Cl | -4.38% (inactive)
42 | Nc1cccc(Cl)c1 | -5.16% (inactive)
43 | ClCc1ccccc1 | -4.19% (inactive)
44 | CCC/C=N/O | -1.02% (inactive)
45 | COc1c(C(C)(C)C)cc([N+](=O)[O-])c(C)c1[N+](=O)[O-] | -0.767% (inactive)
46 | O=S(=O)(Cl)c1ccccc1 | -18.7% (inactive)
47 | C=CCOCC1CO1 (stereo not drawn) | -11.3% (inactive)
48 | c1ccoc1 | 3.07% (inactive)
49 | Clc1ccccc1 | -4.05% (inactive)
50 | ClC(Cl)(Cl)C(Cl)(Cl)Cl | -2.71% (inactive)
51 | CCOC(=O)C1OC1(C)c1ccccc1 (stereo not drawn) | -9.56% (inactive)
52 | C/C=C/CC#N | -3.09% (inactive)
53 | ClC(Cl)C(Cl)Cl | 1.26% (inactive)
54 | C=CCCl | -5.12% (inactive)
55 | Oc1c(Cl)cccc1Cl | -3.25% (inactive)
56 | Brc1cccc(-c2ccccc2)c1 | -2.98% (inactive)
57 | C=CCO | 0.633% (inactive)
58 | OCCCCO | 7.55% (inactive)
59 | Nn1cnnc1 | -1.85% (inactive)

Row | SMILES | activity change, negative = cytotoxic
60 | BrCCc1ccccc1 | -2.66% (inactive)
61 | Cc1ccccc1[N+](=O)[O-] | -9.02% (inactive)
62 | CCCCOC(=O)c1ccccc1N | 0.614% (inactive)
63 | Clc1cc(Cl)c(Cl)c(Cl)c1 | 2.44% (inactive)
64 | Cc1ccc(N)c(C)c1 | 1.63% (inactive)
65 | C1CC2OC2CC1C1CO1 (stereo not drawn) | 13% (inactive)
66 | CN(C)C(=O)Cl | -5.96% (inactive)
67 | CC(=O)NNc1ccccc1 | -13% (inactive)
68 | Cc1ccc(N=C=O)cc1N=C=O | -14.4% (inactive)
69 | O=C(Cl)OCc1ccccc1 | -14.2% (inactive)
70 | C=CC(=O)OC | -6.23% (inactive)
71 | CCN(CC)N=O | -0.595% (inactive)
72 | OCC(Cl)CCl (stereo not drawn) | -6.76% (inactive)
73 | CC(C)CON=O | 2.43% (inactive)
74 | CC[N+](=O)[O-] | 0.325% (inactive)
75 | CC(C)(Cl)[N+](=O)[O-] | -1.74% (inactive)
76 | C[N+](=O)[O-] | -1.91% (inactive)
77 | CC(C)OC(=O)Cc1ccccc1 | -2.83% (inactive)
78 | ClCC(Br)CBr (stereo not drawn) | -6.75% (inactive)
